Rows were chosen to be rich in hits. Some 1.9% of all compounds tested hit in one or more screens of this group.
PP1 counter – PP1-alpha phosphatase inhibitors, primary screen, counter-screen for PP5 inhibitor project, biochemical, fluorescence, OMFP substrate, single point. purified PP1alpha. inhibition, % at 6.7 µM. hit rate 0.9% among 320,000;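 active means inhibition above the mean inhibition of all tested compounds plus 3 SD, computed separately for each screening campaign, cut at about 15% in these data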
ATG4B inh – ATG4B protease inhibitors, primary screen, biochemical, fluorescence, uHTS. inhibition, % at 8.33 µM. ATG4B cleavage of LC3-PLA2, NBD-HPC fluorescence, 1 h. Cysteine protease ATG4B (Homo sapiens), Q9Y4P1. AID 504462, 2011. hit rate 0.51% among 340,000; in the data active means inhibition above about 40%
PP5 primary – PP5 phosphatase inhibitors, primary screen, biochemical, fluorescence; purified PP5c, OMFP substrate fluorescence; inhibition, % at 6.7 µM; hit rate 0.18% among 320,000; AID 1987, 2009;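 active means inhibition above the campaign's mean inhibition across all tested compounds plus 3 SD, cut at about 9.5% in these data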;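 further: 0% = DMSO only and 100% = 100 µM cantharidin control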
Target sequence (P53041 whole entry, looked up): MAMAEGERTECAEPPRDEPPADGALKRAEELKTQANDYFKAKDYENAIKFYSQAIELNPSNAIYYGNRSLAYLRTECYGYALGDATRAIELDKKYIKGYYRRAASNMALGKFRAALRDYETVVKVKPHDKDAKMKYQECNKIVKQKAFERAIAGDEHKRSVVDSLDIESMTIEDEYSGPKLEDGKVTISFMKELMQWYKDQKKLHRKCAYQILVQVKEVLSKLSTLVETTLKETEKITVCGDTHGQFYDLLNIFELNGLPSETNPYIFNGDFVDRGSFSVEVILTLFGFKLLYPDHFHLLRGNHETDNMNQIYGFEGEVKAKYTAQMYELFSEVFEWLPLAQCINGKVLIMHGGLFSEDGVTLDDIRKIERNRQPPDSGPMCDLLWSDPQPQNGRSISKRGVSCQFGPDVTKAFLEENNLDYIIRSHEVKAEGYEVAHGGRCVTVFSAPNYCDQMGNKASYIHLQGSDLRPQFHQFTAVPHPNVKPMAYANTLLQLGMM
H9c2 protect – cardioprotection against H2O2-induced cell death, primary screen, uHTS, H9c2 cells, ATPLite luminescence; hit rate 0.63% among 360,000; AID 588492, 2011; H9c2 cardiomyocytes, H2O2 injury protection, 2 h; protection from H2O2 cell death, % at 20 µM;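 active means compounds giving at least 50% protection of heart cells from peroxide-induced death in the single-dose screen, raw or plate-pattern-corrected value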;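 further: 0% = DMSO wells with peroxide and 100% = DMSO wells without peroxide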
PP1 confirm – PP1 phosphatase inhibitors, confirmation, biochemical, fluorescence, OMFP substrate, triplicate; purified PP1alpha; hit rate 52% among 1,900; shares compounds with PP1 counter; inhibition, % at 6.7 µM;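 active means mean PP1 inhibition above a set limit taken from the earlier primary screen, cut at about 15% in these data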
PP5 inh counter – PP5 phosphatase inhibition by PP1 hits, confirmation, counter-screen for PP1 inhibitor project, biochemical, fluorescence, triplicate; shares compounds with PP1 counter; purified PP5c, OMFP fluorescence; inhibition, % at 6.7 µM; hit rate 4% among 1,900; AID 2360, 2010;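 active means mean PP5 inhibition over triplicate wells above about 9.5% taken from the earlier PP1 screen, limit read from the data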
* hit, by the source's call; x = not tested or not shown.

SMILES	PP1 counter	ATG4B inh	PP5 primary	H9c2 protect	PP1 confirm	PP5 inh counter
O=C(CSc1cccc[n+]1[O-])C12CC3CC(CC(C3)C1)C2	-1	-3	1	-6	x	x
Cc1nnc(NC(=O)c2ccc3ccccc3c2)o1	19*	1	-2	-11	8	-2
CC(C)(C)C(=O)Nc1scc(-c2ccc(-c3ccccc3)cc2)c1C(=O)O	18*	10	-6	-6	8	1
N#Cc1c(SCC(=O)Nc2nccs2)sc2c(O)cc(=O)[nH]c12	26*	16	1	4	1	-3
O=C(c1ccoc1)N1CCN(c2cc(-c3cccc(F)c3)nc3cc(-c4cccc(Cl)c4)nn23)CC1	x	x	x	-15	x	x
Cc1cc(NC(=O)Cc2cccs2)no1	28*	16	2	5	0	-5
COCCNC(=O)CCC(=O)NNc1nc2ccccc2c2nc(-c3ccccc3)nn12	-2	-2	2	10	x	x
COc1ccc(Cn2c(C3CCCCC3)nc3c(c(=O)c4ccccc4n3C)c2=O)cc1	12	-8	1	x	x	x
Cc1ccc(C2(c3ccccc3)NC(=O)N(CC(=O)NCc3ccco3)C2=O)cc1C (centres undefined)	1	-2	3	3	x	x
Clc1ncccc1OCc1ccccc1	0	-7	1	-6	x	x
COCc1nnc(NC(=O)c2ccc(S(=O)(=O)N(C)C3CCCCC3)cc2)o1	18*	-11	0	31	3	-3
CCCOc1ccc(-c2c(C(=O)N/N=C/c3cccnc3)nnn2-c2nonc2N)cc1	27*	6	2	5	21*	-5
COc1cnc(-c2ccccn2)nc1Oc1cccc(C(F)(F)F)c1	46*	x	4	-7	46*	1
CCn1cc(C(=O)NCC(C)C)c(=O)c2cc(F)c(N3CCN(C(=O)c4ccco4)CC3)cc21	2	-6	-3	40	x	x
O=C(CSc1nnc(CNC(=O)c2cccs2)o1)Nc1ccccc1F	-4	-3	2	4	x	x
COc1ccc(S(=O)(=O)N2CCN(C(=O)c3ccc(=O)[nH]n3)CC2)cc1OC	x	-5	x	3	x	x
COc1ccc(/C=C(/CC(=O)Nc2ccccc2)c2nc3ccccc3s2)cc1	7	-4	1	-3	x	x
COC(=O)c1sc(NC(=O)COc2cccnc2[N+](=O)[O-])c(C(=O)OC)c1C	27*	-61	5	12	15	0
O=C(CN1CCN(Cc2ccccc2)CC1)N1CCCCCC1	-5	-10	1	0	x	x
CCn1c(=O)c(C(=O)NNC(=O)c2ccccc2Br)c(O)c2ccccc21	22*	6	-1	1	12	-4
Cc1ccc(NC(=O)/C(C#N)=C/c2cn(CC(=O)NCc3ccco3)c3ccccc23)cc1C	32*	-2	1	7	31*	-1
Cn1c(SCC(=O)c2ccc3c(c2)Cc2ccccc2-3)nnc1-c1ccccc1	26*	-3	3	-16	32*	-1
O=c1cc(-c2ccccc2)nc2c(-c3ccccc3)c(C(F)(F)F)[nH]n12	33*	40	2	-10	33*	0
NS(=O)(=O)c1ccc(CCNC(=O)CCc2nc3sc4c(c3c(=O)[nH]2)CCCC4)cc1	-6	-1	2	14	x	x
O=C(Cc1ccccc1)N/N=C/c1ccccc1OCc1ccc(Cl)cc1	21*	-10	3	-5	-1	2
CN1CCN(C(c2ccc(Cl)cc2)c2cc(Cl)c3cccnc3c2O)CC1 (centres undefined)	22*	1	2	42	-3	1
O=C(O)c1cc(-c2ccccc2)nc2nc(N3CCCCC3)sc12	-1	x	0	x	x	x
O=C(c1ccc(-n2cnnn2)cc1)N(C1CCCCC1)C1CCCCC1	-5	-3	-1	5	x	x

Screening data: PubChem BioAssay, several laboratories
